Source: PubChem BioAssay (NCI)
The panel holds about 79,000 compounds, 15% with a hit somewhere; the sample as a whole holds those more often. The source made the active and inactive calls. No stated cut-off is given here; in the data, active means growth inhibition above about 70%; inactive means the rest.

Test: NCI Yeast Anticancer Drug Screen. Data for the sgs1 mgt1 strain (AID 161);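 further: 0% = growth of cultures given vehicle only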
Conditions: S. cerevisiae sgs1 mgt1 strain, hits give high values
Method: Growth inhibition of yeast strains with defined genetic alterations is measured as a screen for potential anti-cancer activity. Selected strains with alterations in DNA damage repair or cell cycle control were exposed to compounds and growth inhibition was measured relative to vehicle treated controls. The strain used in this assay is sgs1 mgt1

[1] = at 5.0 µM (retest, dose inferred, filed as 0.5)
[2] = at 50.0 µM (retest, dose inferred, filed as 5.0)

Structure (SMILES)	growth inhibition [1]	growth inhibition [2]	growth inhibition (at 50.0 µM)
Nc1nc(-c2cccnc2)cc(-c2cc(-c3cccnc3)nc(N)n2)n1	19% (inactive)	15% (inactive)	0.15% (inactive)
O=[N+]([O-])c1ccc([N+]2=NC(c3ccccc3)=NN(c3ccccc3)C2)cc1	-1% (inactive)	17% (inactive)	74.5% (active)
COc1ccc2nc3cccc([N+](=O)[O-])c3c(NCCN(CCO)CCO)c2c1	78% (active)	94% (active)	69.5% (inactive)
C[Si](C)(C)CNC(=O)OCc1ccccc1	-8% (inactive)	-13% (inactive)	4.25% (inactive)
Clc1ccc(SC(/C=C/NNC2=NC(c3ccccc3)C(c3ccccc3)=NN2)c2ccccc2)cc1 (configuration not stated)	31% (inactive)	31% (inactive)	49.8% (inactive)
CNC(=O)OCc1c(COC(=O)NC)c(-c2ccc(Cl)c(Cl)c2)n2c1CCC2	32% (inactive)	99% (active)	78.5% (active)
CC(/C=C/c1ccc(Cl)cc1)=N\NC(=S)NCC(C)C	46% (inactive)	72% (active)	77.8% (active)
O=C(Cc1csc2[n+]1C(=O)/C(=C/c1ccc(Cl)cc1)S2)Nc1ccccc1	2% (inactive)	96% (active)	98.9% (active)
S=C(S)NN1CCOCC1	92% (active)	91% (active)	77.2% (active)
COc1ccc(/C(C)=N/OC(=O)c2c(-c3ccccc3Cl)noc2C)cc1CN1CCOCC1	-16% (inactive)	98% (active)	74.4% (active)
S=C(N/N=C/c1ccccn1)Nc1ccc(Cl)cc1	27% (inactive)	96% (active)	83.8% (active)
O=C(/C=C/c1cccc(Br)c1)c1cccs1	16% (inactive)	96% (active)	91.8% (active)
O=C(O)c1cccc(-c2c3ccc(=O)cc-3oc3cc(O)ccc23)c1	0% (inactive)	39% (inactive)	54.2% (inactive)
O=C(NCCCNCCCNC(=O)c1cc(-c2ccccc2)nc2ccccc12)c1cc(-c2ccccc2)nc2ccccc12	0% (inactive)	-8% (inactive)	56.2% (inactive)
